PubChem BioAssay (Tox21)
Results filed as inconclusive are left out. A number with no mark means an inactive call. The source made the active and inactive calls. The call rests on the fitted dose curve; in most records, active means well fitted cell-killing curve with a large enough effect in the repeat runs; inconclusive means weak or mixed curves, or effect the other way; inactive means flat fitted curve, though single readings scatter.

Assay: cAMP Responsive Elements (CRE) small molecule agonists, cell-based qHTS assay: qHTS cell viability counter screen (AID 2060914);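 further: viability read after 3 h of compound exposure; nearly all actives have a fitted effect of over 50% in size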
Details: CRE-bla HEK293T viability, CellTiter-Glo luminescence, 5 h; series mostly up to 92.4 µM; activity change, negative = cytotoxicity: at the top concentration
Source text: National Center for Advancing Translational Sciences [NCATS]
Division of Preclinical Innovation [DPI]
U.S. Environmental Protection Agency [EPA]
National Institutes of Environmental Health Sciences [NIEHS]
National Toxicology Program [NTP]
U.S. Food and Drug Administration [FDA]
CREB (cyclic-AMP Responsive Element Binding Protein) is a cellular transcription factor. It binds to certain DNA sequences called cAMP Responsive Elements (CRE) and regulates the transcription of the genes. […] This cell line can be used to find agonists/antagonists of the cyclic AMP signaling pathway. The activation of the report gene under culture conditions can be detected by fluorescence intensity. This cell line has been used to screen the Tox21 10K compound library to identify agonists that induce oxidative stress. The cytotoxicity of the Tox21 compound library against the CRE-bla cell line was tested in parallel by measuring the cell viability using CellTiter-Glo assay (Promega, Madison, WI) in the same wells.
Tox21 Assay Protocol Summary:
CRE-bla Hek 293T cells were suspended in assay medium (DMEM containing 10% dialyzed FBS, 0.1 mM NEAA, 1 mM sodium pyruvate and 25 mM HEPES) and dispensed at 2,000 cells/5 uL /well into 1536-well black wall/clear bottom plates using a Multidrop Combi (ThermoFisher Scientific, Waltham, MA) dispenser. After the assay plates were incubated at 37 C/5% CO2 for 18 hrs, 23 nL of compounds dissolved in DMSO, positive controls or DMSO only was transferred to the assay plate by a pintool workstation (Kalypsys, San Diego, CA). After the plates were incubated at 37 C/5% CO2 for 3 hrs, 1 uL of LiveBLAzer B/G FRET substrate (Invitrogen, Carlsbad, CA) was added to each well using Bioraptr Flying Reagent Dispenser (FRD, Aurora Discovery, San Diego, CA). The plates were incubated at room temperature for 2 h, then fluorescence intensities were measured using an Envision plate reader (PerkinElmer, Shelton, CT) at Excitation 405nm, Emission 460nm and 530nm. The % activity was determined from the ratio of 460nm/530nm. For cell viability readout that measures cytotoxicity, 4 uL /well of CellTiter-Glo reagent was added into the assay plates using Bioraptr FRD. After 30 min incubation at room temperature, the luminescence intensity in the assay plates was measured using a ViewLux (PerkinElmer, Shelton, CT) plate reader.
On the % scale 0 is the no-effect control and ±100 the full control effect.

SMILES | activity change, negative = cytotoxicity | Potency
CN1CCCC(n2nc(Cc3ccc(Cl)cc3)c3ccccc3c2=O)CC1 (stereo not given) | 9.86% [at 42.5 µM] | 
CC(=O)c1ccc(OCC(=O)N2CCCCC2)cc1 | 6.82% [at 42.5 µM] | 
CC(=O)OCC(=O)NCCCOc1cccc(CN2CCCCC2)c1 | 2.95% [at 42.5 µM] | 
COc1cc(C(C)=O)ccc1OCCCN1CCC(c2noc3cc(F)ccc23)CC1 | 10.8% [at 42.5 µM] | 
COc1ccc(Br)c(C)c1 | 4.88% | 
Brc1cc2ccccc2c2ccccc12 | 2.69% | 
CC(C)C(=O)OCc1cccc(OC(=O)[C@@H]2N3C(=O)[C@@H](NC(=O)Cc4ccccc4)[C@H]3SC2(C)C)c1 | 14.2% [at 42.5 µM] | 
CC(C)(C(=O)O)c1ccc(C(O)CCCN2CCC(C(O)(c3ccccc3)c3ccccc3)CC2)cc1 (stereo not given) | 17.9% [at 42.5 µM] | 
Cc1c(NC(C)C)c(=O)n(-c2ccccc2)n1C | 15.8% [at 42.5 µM] | 
CCCCCCCCCCCC[N+](C)(C)CC(=O)[O-] | -16.1% | 
NNC(=O)c1ccncc1 |  | inactive
CC(C)CCCCCCOC(=O)C1CCCCC1C(=O)OCCCCCCC(C)C (stereo not given) | 8.68% | 
Cc1cccc(N(C)C(=S)Oc2ccc3ccccc3c2)c1 |  | inactive
COc1ccccc1OCC1CNC(=O)O1 (stereo not given) | -20% [at 42.5 µM] | 
COc1ccc(N=Nc2cc(C)c(N=Nc3ccc(S(=O)(=O)O)cc3)cc2OC)cc1 | -2.39% | 
C[N+](C)(C)CC(O)CC(=O)[O-] (stereo not given) | -0.106% [at 42.5 µM] | 
OCC(CO)(CBr)CBr |  | inactive
O=C1c2ccccc2C(=O)N1CO | -10.3% | 
O=C(C(=O)c1ccco1)c1ccco1 | 0.639% | 
CC1(C)[C@H](C(=O)O)N2C(=O)C[C@H]2S1(=O)=O | -7.45% [at 42.5 µM] | 

SMILES | activity change, negative = cytotoxicity | Potency
COC(=O)c1ccc(C(=O)OC)cc1 |  | inactive
COC(=O)C1=C(C)NC(C)=C(C(=O)OC)C1c1ccccc1[N+](=O)[O-] |  | inactive
CCO[Si](CC(C)C)(OCC)OCC | 0.0695% | 
Cc1c(N(C)C)c(=O)n(-c2ccccc2)n1C |  | inactive
CC[C@@H](N)CO | 4.08% | 
ClCCl | -12.8% | 
CCCCCCCCCC | -11.3% | 
CO[Si](CCCNc1ccccc1)(OC)OC | 2.96% | 
CC(=O)Oc1c(C)c(C)c2c(c1C)CC[C@@](C)(CCC[C@H](C)CCC[C@H](C)CCCC(C)C)O2 |  | inactive
OC[C@@H](O)[C@H](O)[C@@H](O)[C@@H](O)CO | 2.88% | 
OC[C@]1(O)OC[C@@H](O)[C@H](O)[C@@H]1O |  | inactive
CC(=O)c1c(C)c([N+](=O)[O-])c(C(C)(C)C)c([N+](=O)[O-])c1C | -11.8% | 
CCCC[C@H]1CN(CC2CCOCC2)C(=O)OC12CCN(C1(C)CCN(C(=O)c3c(C)ncnc3C)CC1)CC2 | -0.962% | 
C=C[C@H]1CN2CC[C@H]1C[C@H]2[C@H](O)c1ccnc2ccc(OC)cc12 |  | inactive
CCCC/C=C/C=C\C=O | -6.7% | 
CCCCCCCCCCCCCCCCOS(=O)(=O)O | 0.671% [at 42.5 µM] | 
COc1c2occc2cc2ccc(=O)oc12 |  | inactive
CCN[C@H]1C[C@H](C)S(=O)(=O)c2sc(S(N)(=O)=O)cc21 | 13.9% [at 42.5 µM] | 
COc1ccc(COC=O)cc1 | 3.17% | 
CC(C)OC(=O)c1ccccc1C(=O)OC(C)C | -1.62% | 
